Measured values from the supplement of paper PMC10849652.
Of roughly 8,800 targets only a part is listed; those with a hit were picked by preference. About 0.5% of all pairs of compound and target were hits.

Key:
Experiment in all cases: log2 fold change, soluble protein after heating vs DMSO (PISA); higher = thermal stabilisation; K562 lysate, 10 uM; active = over 0.2 and 3.5 SD of the protein, either way, in both replicates (recomputed)
[1] = compound: CCCS(=O)(=O)Nc1ccc(F)c(C(=O)c2c[nH]c3ncc(-c4ccc(Cl)cc4)cc23)c1F [vemurafenib]
Summary of the method: (§1)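 Dounce homogenisation of K562 pellets in PBS pH 7.4 with 1 mM MgCl2 produced a crude extract, used at 1 mg/mL protein. Exposure to 10 μM compound lasted 30 min, and aliquots were then heated for 3 min across 48°C-58°C, pooled and brought to 0.5% NP-40 at 4°C. The supernatant after 21,000xg for 90 min was quantified by TMTpro 16plex LC-MS/MS with channel sums equalised. Duplicate values are given as log-two fold change in thermal stability relative to solvent controls.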

[2] = compound: CCCS(=O)(=O)Nc1ccc(F)c(C(=O)c2c[nH]c3ncc(Cl)cc23)c1F
Summary of the method: as §1

[3] = compound: CCN(CCCOc1ccc2c(Nc3cc(CC(=O)Nc4cccc(F)c4)[nH]n3)ncnc2c1)CCOP(=O)(O)O [barasertib]
Summary of the method: as §1

[4] = compound: CC[C@@H]1C(=O)N(C)c2cnc(Nc3ccc(C(=O)NC4CCN(C)CC4)cc3OC)nc2N1C1CCCC1
Summary of the method: as §1

[5] = compound: CC[C@@H]1C(=O)N(C)c2cnc(Nc3ccc(C(=O)N[C@H]4CC[C@H](N5CCN(CC6CC6)CC5)CC4)cc3OC)nc2N1C(C)C [volasertib]
Summary of the method: as §1

[6] = compound: CCn1c(C(=O)N(C2CC2)C2CC2)cc2c3c(ncn3C)c(Nc3cc(C)n(C)n3)nc21
Summary of the method: as §1

[7] = compound: CCn1cc(-c2ccnc3[nH]c(-c4cccc(CN(C)C)c4)cc23)c(-c2ccc(NC(=O)N(C)C)cc2)n1
Summary of the method: as §1

[8] = compound: CN1CCC(CNc2ccc3ncc(-c4cccc(OC(F)(F)F)c4)n3n2)CC1
Summary of the method: as §1

[9] = compound: CN1CCN(CCOc2cc(OC3CCOCC3)c3c(Nc4c(Cl)ccc5c4OCO5)ncnc3c2)CC1 [saracatinib]
Summary of the method: as §1

[10] = compound: CN1CCN(c2nc(C3=C(c4c[nH]c5ccccc45)C(=O)NC3=O)c3ccccc3n2)CC1 [sotrastaurin]
Summary of the method: as §1

Measured: log2 fold change

CCNB2 (UniProt O95067)
Chain of UniProt O95067 (O95067 whole entry, looked up): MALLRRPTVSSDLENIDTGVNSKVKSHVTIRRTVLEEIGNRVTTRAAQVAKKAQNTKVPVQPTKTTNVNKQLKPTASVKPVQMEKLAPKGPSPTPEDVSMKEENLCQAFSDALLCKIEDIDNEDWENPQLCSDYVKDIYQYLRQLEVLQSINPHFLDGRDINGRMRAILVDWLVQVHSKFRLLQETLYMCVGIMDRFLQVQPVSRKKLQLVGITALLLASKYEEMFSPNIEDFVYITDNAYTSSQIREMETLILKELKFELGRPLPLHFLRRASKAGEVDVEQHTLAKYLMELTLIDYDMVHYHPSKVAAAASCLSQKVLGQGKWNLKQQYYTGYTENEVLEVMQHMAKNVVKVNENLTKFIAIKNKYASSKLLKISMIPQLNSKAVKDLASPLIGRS
inactive: [1] 0.04 | [2] -0.008 | [3] 0.06 | [4] 0.037 | [5] -0.072 | [6] -0.059 | [7] -0.085 | [8] 0.011 | [9] 0.038 | [10] 0.078

BCKDHB (UniProt P21953)
inactive: [1] 0.068 | [2] 0.032 | [3] 0.065 | [4] -0.102 | [5] -0.079 | [6] -0.064 | [7] 0.022 | [8] -0.02 | [9] -0.012 | [10] 0.129

ATR (UniProt Q13535)
inactive: [1] 0.059 | [2] 0.013 | [3] 0 | [4] 0.017 | [5] -0.13 | [6] 0.018 | [7] -0.307 | [8] 0.337 | [9] 0.018 | [10] 0.081

CASC4 (UniProt Q6P4E1)
inactive: [1] 0 | [2] 0.02 | [3] -0.02 | [4] 0.009 | [5] 0.017 | [6] 0.022 | [7] -0.05 | [8] -0.008 | [9] -0.003 | [10] -0.004

ATM (UniProt Q13315)
Chain of UniProt Q13315 (Q13315 whole entry, looked up): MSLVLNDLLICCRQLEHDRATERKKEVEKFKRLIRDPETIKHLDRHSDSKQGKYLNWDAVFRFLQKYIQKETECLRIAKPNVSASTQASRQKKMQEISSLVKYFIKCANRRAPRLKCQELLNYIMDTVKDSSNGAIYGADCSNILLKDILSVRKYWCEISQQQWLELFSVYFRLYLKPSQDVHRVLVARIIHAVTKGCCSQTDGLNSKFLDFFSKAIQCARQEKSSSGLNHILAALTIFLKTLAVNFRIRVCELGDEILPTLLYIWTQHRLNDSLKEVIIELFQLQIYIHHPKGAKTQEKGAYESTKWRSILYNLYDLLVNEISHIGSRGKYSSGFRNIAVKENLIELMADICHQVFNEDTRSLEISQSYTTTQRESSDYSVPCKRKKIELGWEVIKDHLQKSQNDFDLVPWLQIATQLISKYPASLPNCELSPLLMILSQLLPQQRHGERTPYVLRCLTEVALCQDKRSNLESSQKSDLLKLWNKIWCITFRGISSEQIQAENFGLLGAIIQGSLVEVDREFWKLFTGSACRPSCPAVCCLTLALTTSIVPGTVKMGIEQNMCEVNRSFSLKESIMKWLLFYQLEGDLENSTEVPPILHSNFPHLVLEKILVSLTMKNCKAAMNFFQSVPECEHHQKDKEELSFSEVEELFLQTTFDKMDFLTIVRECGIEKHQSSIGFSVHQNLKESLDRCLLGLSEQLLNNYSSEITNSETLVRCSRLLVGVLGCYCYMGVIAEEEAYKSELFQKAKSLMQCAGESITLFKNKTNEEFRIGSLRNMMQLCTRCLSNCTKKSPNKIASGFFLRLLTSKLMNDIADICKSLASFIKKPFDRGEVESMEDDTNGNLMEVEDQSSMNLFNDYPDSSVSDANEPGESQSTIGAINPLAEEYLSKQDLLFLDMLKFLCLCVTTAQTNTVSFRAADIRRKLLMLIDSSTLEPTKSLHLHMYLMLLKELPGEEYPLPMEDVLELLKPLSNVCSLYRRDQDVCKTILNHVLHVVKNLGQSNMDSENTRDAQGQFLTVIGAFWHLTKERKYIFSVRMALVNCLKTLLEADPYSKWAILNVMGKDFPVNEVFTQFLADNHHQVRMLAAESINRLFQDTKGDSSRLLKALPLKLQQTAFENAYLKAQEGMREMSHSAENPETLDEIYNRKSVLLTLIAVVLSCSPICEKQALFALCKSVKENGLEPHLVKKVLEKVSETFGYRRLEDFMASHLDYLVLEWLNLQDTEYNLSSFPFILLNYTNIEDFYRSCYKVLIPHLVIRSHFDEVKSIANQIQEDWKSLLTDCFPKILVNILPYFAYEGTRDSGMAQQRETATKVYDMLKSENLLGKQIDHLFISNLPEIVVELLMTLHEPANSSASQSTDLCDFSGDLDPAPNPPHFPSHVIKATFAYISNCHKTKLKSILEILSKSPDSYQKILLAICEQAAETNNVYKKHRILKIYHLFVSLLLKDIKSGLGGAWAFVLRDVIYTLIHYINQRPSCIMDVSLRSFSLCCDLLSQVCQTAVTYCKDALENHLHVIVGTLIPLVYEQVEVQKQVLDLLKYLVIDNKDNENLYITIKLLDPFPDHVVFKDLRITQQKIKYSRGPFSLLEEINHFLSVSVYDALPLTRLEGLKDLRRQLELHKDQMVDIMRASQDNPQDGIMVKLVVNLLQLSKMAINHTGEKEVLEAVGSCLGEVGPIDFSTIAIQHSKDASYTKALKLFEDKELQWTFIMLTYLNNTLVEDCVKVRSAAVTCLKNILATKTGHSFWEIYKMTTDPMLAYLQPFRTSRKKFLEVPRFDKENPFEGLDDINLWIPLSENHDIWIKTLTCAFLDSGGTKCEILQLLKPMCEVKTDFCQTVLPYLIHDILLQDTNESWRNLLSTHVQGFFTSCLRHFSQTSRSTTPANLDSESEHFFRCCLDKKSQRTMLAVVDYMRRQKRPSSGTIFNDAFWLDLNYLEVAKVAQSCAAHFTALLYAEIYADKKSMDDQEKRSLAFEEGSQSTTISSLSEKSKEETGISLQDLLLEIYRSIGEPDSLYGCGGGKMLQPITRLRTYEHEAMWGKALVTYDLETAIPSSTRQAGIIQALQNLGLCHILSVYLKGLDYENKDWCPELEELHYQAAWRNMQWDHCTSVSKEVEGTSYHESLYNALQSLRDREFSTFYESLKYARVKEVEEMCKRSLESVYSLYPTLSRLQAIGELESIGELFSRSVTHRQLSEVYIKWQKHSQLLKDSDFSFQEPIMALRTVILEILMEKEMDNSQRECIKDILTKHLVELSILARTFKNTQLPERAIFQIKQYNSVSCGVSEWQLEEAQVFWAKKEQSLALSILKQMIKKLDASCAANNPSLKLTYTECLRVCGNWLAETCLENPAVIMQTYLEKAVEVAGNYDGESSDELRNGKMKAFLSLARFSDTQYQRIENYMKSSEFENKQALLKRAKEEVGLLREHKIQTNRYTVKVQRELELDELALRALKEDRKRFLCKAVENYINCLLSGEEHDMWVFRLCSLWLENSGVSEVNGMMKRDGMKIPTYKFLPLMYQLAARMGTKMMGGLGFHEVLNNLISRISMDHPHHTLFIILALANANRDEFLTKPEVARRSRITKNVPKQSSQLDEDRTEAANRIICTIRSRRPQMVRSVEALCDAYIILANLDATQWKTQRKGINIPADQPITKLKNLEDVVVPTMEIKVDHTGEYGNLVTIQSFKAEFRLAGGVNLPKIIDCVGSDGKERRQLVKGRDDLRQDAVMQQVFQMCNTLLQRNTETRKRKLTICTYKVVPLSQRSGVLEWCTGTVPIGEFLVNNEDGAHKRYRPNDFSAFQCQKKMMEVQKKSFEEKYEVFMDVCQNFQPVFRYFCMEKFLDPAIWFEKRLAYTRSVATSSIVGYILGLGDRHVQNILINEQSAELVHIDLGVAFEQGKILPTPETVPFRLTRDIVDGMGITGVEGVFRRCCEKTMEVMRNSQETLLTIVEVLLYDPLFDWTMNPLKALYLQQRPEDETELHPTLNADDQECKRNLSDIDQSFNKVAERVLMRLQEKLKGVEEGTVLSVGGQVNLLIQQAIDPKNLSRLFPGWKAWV
inactive: [1] -0.063 | [2] -0.004 | [3] 0.041 | [4] 0.005 | [5] -0.078 | [6] 0.021 | [7] -0.089 | [8] 0.071 | [9] -0.011 | [10] 0.032

CCDC25 (UniProt Q86WR0)
Chain of UniProt Q86WR0 (Q86WR0 whole entry, looked up): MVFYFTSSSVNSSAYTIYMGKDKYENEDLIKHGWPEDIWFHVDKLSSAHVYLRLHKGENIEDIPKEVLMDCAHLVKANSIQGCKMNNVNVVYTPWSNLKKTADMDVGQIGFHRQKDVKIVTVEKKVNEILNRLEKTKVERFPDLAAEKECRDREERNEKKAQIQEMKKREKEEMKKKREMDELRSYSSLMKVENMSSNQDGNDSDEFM
inactive: [1] -0.033 | [2] 0.008 | [3] 0.01 | [4] 0.027 | [5] 0.005 | [6] -0.023 | [8] -0.079 | [9] 0.007 | [10] -0.009
active: [7] 0.581

CDC25C (UniProt P30307)
inactive: [1] 0.031 | [2] 0.093 | [3] -0.028 | [4] -0.08 | [5] -0.004 | [6] 0.083 | [7] 0.314 | [8] 0.155 | [9] -0.053 | [10] 0.016

C5orf51 (UniProt A6NDU8)
inactive: [1] -0.002 | [2] 0.009 | [3] 0.046 | [4] -0.014 | [5] -0.029 | [6] 0.053 | [7] 0.036 | [8] -0.137 | [9] 0.016 | [10] 0.036

BRD4 (UniProt O60885)
active: [4] 0.538 | [5] 0.217
inactive: [1] 0.049 | [2] 0.016 | [3] -0.007 | [6] -0.008 | [7] -0.007 | [8] 0.037 | [9] -0.025 | [10] -0.012

CEP120 (UniProt Q8N960)
inactive: [1] 0.052 | [2] -0.098 | [3] 0.033 | [4] -0.411 | [5] 0.029 | [6] -0.134 | [7] -0.233 | [8] 0.119 | [9] 0.008 | [10] 0.034

ATG4A (UniProt Q8WYN0)
Chain of UniProt Q8WYN0 (Q8WYN0 whole entry, looked up): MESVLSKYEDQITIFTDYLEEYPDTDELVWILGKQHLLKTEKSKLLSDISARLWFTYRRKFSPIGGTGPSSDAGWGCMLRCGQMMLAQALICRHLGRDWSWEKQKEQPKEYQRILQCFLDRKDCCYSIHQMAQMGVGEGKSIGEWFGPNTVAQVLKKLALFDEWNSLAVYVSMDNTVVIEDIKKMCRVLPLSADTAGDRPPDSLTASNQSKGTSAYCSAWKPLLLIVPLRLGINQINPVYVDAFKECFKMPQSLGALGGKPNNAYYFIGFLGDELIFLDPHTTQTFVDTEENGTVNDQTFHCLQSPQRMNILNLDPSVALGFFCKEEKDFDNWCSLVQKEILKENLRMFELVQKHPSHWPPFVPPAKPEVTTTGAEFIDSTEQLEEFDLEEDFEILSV
inactive: [1] -0.045 | [2] 0.033 | [3] 0.012 | [4] -0.047 | [5] -0.015 | [6] 0.008 | [7] 0.027 | [8] -0.045 | [9] 0.034 | [10] -0.043

CDK1 (UniProt P06493)
inactive: [1] 0.012 | [2] -0.017 | [3] -0.029 | [4] -0.041 | [5] -0.037 | [6] -0.006 | [7] -0.056 | [8] -0.049 | [9] 0.016 | [10] -0.002

CHCHD7 isoform 4 (UniProt Q9BUK0)
Chain of UniProt Q9BUK0 (Q9BUK0 whole entry, looked up): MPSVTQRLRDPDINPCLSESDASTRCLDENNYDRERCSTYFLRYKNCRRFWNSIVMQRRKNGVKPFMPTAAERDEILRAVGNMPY
inactive: [1] 0.026 | [2] 0.06 | [3] -0.026 | [4] 0.073 | [5] -0.064 | [6] 0.021 | [8] 0.155 | [9] -0.021 | [10] 0.077
active: [7] -0.71

CAMLG (UniProt P49069)
active: [7] 0.257
inactive: [1] -0.027 | [2] 0 | [3] -0.021 | [4] 0.026 | [5] 0.002 | [6] -0.089 | [8] -0.04 | [9] -0.026 | [10] -0.002

CHCHD1 (UniProt Q96BP2)
active: [7] 1.08
inactive: [1] 0.157 | [2] -0.025 | [3] -0.002 | [4] 0.028 | [5] -0.001 | [6] -0.075 | [8] -0.338 | [9] 0.032 | [10] 0.16

ATG7 (UniProt O95352)
inactive: [1] -0.031 | [2] 0.014 | [3] -0.002 | [4] -0.032 | [5] -0.052 | [6] 0.021 | [7] -0.058 | [8] 0.091 | [9] -0.003 | [10] 0.037

AURKA (UniProt O14965)
active: [3] 0.763 | [7] 0.719
inactive: [1] 0.088 | [2] 0.068 | [4] -0.062 | [5] -0.015 | [6] -0.009 | [8] 0.096 | [9] 0.008 | [10] 0.028

BLM (UniProt P54132)
inactive: [1] 0.007 | [2] 0.013 | [3] -0.071 | [4] -0.063 | [5] -0.029 | [6] 0.054 | [7] 0.247 | [8] -0.14 | [9] -0.014 | [10] -0.01

CASP3 (UniProt P42574)
Chain of UniProt P42574 (P42574 whole entry, looked up): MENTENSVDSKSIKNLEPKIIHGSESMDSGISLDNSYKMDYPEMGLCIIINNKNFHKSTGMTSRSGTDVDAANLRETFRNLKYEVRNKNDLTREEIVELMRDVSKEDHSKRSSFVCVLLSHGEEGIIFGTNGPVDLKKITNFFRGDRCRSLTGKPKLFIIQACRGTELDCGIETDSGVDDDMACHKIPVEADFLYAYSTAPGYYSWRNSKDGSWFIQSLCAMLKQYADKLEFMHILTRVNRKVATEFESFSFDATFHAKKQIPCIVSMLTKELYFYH
active: [7] 0.279
inactive: [1] 0.002 | [2] 0.015 | [3] -0.024 | [4] 0.034 | [5] 0.013 | [6] -0.011 | [8] -0.049 | [9] -0.036 | [10] -0.013

ATXN2 (UniProt Q99700)
inactive: [1] 0.007 | [2] -0.004 | [3] 0.012 | [4] 0.057 | [5] 0.001 | [6] 0.022 | [7] 0.005 | [8] -0.03 | [9] -0.014 | [10] 0.052

BUB1B isoform 3 (UniProt O60566)
inactive: [1] 0.024 | [2] 0.024 | [3] 0.03 | [4] -0.012 | [5] -0.014 | [6] 0.01 | [7] 0.13 | [8] -0.05 | [9] -0.006 | [10] 0.009

BAG4 (UniProt O95429)
inactive: [1] -0.055 | [2] 0 | [3] 0.048 | [4] 0.004 | [5] -0.003 | [6] 0.036 | [7] -0.037 | [8] 0.102 | [9] 0.018 | [10] -0.043

CAMKK1 isoform 2 (UniProt Q8N5S9)
inactive: [1] -0.041 | [2] -0.062 | [3] 0.11 | [4] 0.103 | [5] 0.136 | [6] 0.115 | [7] -0.204 | [8] 0.041 | [9] -0.063 | [10] -0.013

CAPN15 (UniProt O75808)
inactive: [1] 0.04 | [2] -0.046 | [3] 0.077 | [4] -0.007 | [5] 0.027 | [6] 0.013 | [7] 0.037 | [8] 0.016 | [9] 0.032 | [10] -0.091

CCNC (UniProt P24863)
inactive: [1] 0.22 | [2] 0.046 | [3] -0.026 | [4] -0.017 | [5] -0.079 | [6] 0.029 | [7] -0.211 | [8] 0.135 | [9] -0.001 | [10] -0.062

CDC123 (UniProt O75794)
inactive: [1] -0.052 | [2] 0.014 | [3] 0.04 | [4] -0.12 | [5] -0.05 | [6] 0.032 | [7] 0.018 | [8] -0.021 | [9] 0.012 | [10] 0.013

BUD23 isoform 3 (UniProt O43709)
active: [7] -0.341
inactive: [1] 0.01 | [2] 0.017 | [3] 0.038 | [4] -0.006 | [5] -0.029 | [6] -0.104 | [8] 0.193 | [9] 0.019 | [10] 0.017

CAMK2G isoform 8 (UniProt Q13555)
inactive: [1] 0.067 | [2] -0.03 | [3] 0.058 | [4] 0.102 | [5] -0.033 | [6] -0.079 | [7] -0.001 | [8] 0.022 | [9] 0.086
active: [10] 0.345

BORCS5 (UniProt Q969J3)
active: [3] 0.201
inactive: [1] 0.044 | [2] 0.005 | [4] 0.057 | [5] 0.027 | [6] -0.01 | [7] 0.075 | [8] -0.055 | [9] 0.013 | [10] 0.017

CANX isoform 2 (UniProt P27824)
Chain of UniProt P27824 (P27824 whole entry, looked up): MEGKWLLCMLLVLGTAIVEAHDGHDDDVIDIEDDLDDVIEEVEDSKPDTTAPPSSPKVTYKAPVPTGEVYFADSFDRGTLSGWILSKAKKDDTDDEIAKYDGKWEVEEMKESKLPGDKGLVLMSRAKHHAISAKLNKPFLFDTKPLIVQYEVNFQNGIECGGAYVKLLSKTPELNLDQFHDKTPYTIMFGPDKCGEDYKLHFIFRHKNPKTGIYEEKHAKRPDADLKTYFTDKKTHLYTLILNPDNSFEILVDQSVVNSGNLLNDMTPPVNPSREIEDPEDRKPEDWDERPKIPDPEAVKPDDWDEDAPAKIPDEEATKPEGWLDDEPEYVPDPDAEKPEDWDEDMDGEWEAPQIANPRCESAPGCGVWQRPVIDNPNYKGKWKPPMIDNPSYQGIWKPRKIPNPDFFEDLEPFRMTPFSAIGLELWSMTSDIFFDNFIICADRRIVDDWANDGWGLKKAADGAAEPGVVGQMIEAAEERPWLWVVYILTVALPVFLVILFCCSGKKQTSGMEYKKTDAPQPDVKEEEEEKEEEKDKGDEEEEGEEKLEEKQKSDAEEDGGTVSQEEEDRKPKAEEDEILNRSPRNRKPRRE
inactive: [1] 0.015 | [2] -0.012 | [3] -0.015 | [4] 0.061 | [5] 0.033 | [6] -0.014 | [7] -0.074 | [8] 0.034 | [9] 0.001 | [10] 0.036
